# Data taken from PubChem BioAssay (NCI).
# The panel holds about 79,000 compounds, 15% with a hit somewhere; the sample as a whole holds those more often. Values without a mark were called inactive. Active and inactive are the calls of the source. Cut-off read from the data, not from the text of the source: active = growth inhibition above about 70%; inactive = the rest.
# Legend:
# [1] = NCI Yeast Anticancer Drug Screen. Data for the rad50 strain (AID 155);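 note: 0% = growth of vehicle-only cultures of the same strain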; conditions: S. cerevisiae rad50 strain growth inhibition; at 50.0 µM; hits give high values
# Procedure, shortened: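 Compounds were tested on a yeast strain with an engineered DNA damage repair alteration; the reported value is growth inhibition normalised to vehicle treatment.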
# [2] = NCI Yeast Anticancer Drug Screen. Data for the mec2-1 strain (AID 157); conditions: S. cerevisiae mec2-1 strain, at 50.0 µM, hits give high values
# Procedure, shortened: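 Vehicle-treated cultures served as reference for growth inhibition of compound-exposed mec2-1 yeast.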
# [3] = NCI Yeast Anticancer Drug Screen. Data for the sgs1 mgt1 strain (AID 161);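 note: 0% = growth of cultures given vehicle only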; conditions: S. cerevisiae sgs1 mgt1 strain, at 50.0 µM, hits give high values
# Procedure, shortened: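 Test agents were incubated with a DNA-repair-mutant yeast strain. Growth was then read and compared against vehicle-treated controls.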
# [4] = NCI Yeast Anticancer Drug Screen. Data for the cln2 rad14 strain (AID 165);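 note: 0% = growth equal to vehicle treated cultures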; conditions: S. cerevisiae cln2 rad14 strain, at 50.0 µM, hits give high values
# Procedure, shortened: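 Each compound was tested on cln2 rad14 yeast. Inhibition of growth was calculated against vehicle-exposed controls.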
# [5] = NCI Yeast Anticancer Drug Screen. Data for the bub3 strain (AID 167); conditions: S. cerevisiae bub3 mutant strain, at 50.0 µM, hits give high values
# Procedure, shortened: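 Growth of a checkpoint-deficient yeast mutant is measured after compound exposure. Values represent inhibition relative to vehicle.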
# [6] = NCI Yeast Anticancer Drug Screen. Data for the mlh1 rad18 strain (AID 175); conditions: S. cerevisiae mlh1 rad18 strain growth inhibition; at 50.0 µM; hits give high values
# Procedure, shortened: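 Vehicle-treated cultures served as the reference for growth inhibition in a yeast strain carrying DNA damage repair alterations exposed to each compound.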
Structure (SMILES),growth inhibition [1],growth inhibition [2],growth inhibition [3],growth inhibition [4],growth inhibition [5],growth inhibition [6]
O=C1Nc2ccc3c4c(ccc1c24)CC3,10.3%,-0.8%,-0.3%,-6.1%,10.7%,16.8%
CC(=O)c1cccc2c(C(C)=O)cccc12,5.45%,-5.2%,14.8%,-20.1%,3.4%,-15.1%
CN(C)C=Nc1cc2c(cc1Br)-c1ccccc1C2=O,3.05%,10.3%,4.4%,-0.45%,2%,-15.7%
COC1=CCC2=C(C1)C1(C)CCCC(C)(CO)C1CC2 (centres undefined),3.1%,18.5%,-7.9%,3.4%,14%,58.2%
O=C=Nc1ccc(Cc2ccc(N=C=O)cc2)cc1,-13.7%,6.7%,-7.45%,-15.2%,-23.9%,-36.5%
COC(=O)c1cc(C(=O)OC)c2c3[nH]cnc3ncn2c1=O,24.4%,9.85%,15.9%,18.6%,3.65%,21.4%
COc1ccc(OC(=O)Nc2ccc(OC)cc2Cl)cc1,3%,5.75%,7.05%,12.6%,24.7%,7.7%
COc1cc(/C=C2\N=C(C)N(n3c(-c4ccccc4)nc4ccccc4c3=O)C2=O)cc(OC)c1OC,-20.4%,19.6%,29.6%,2.7%,16.2%,7.3%
O=C1NC(=O)C(CCI)N1 (centres undefined),11.2%,0.15%,23.1%,16.9%,-15.2%,-12.7%
Nc1nc2sc3ccccc3c(=O)n2n1,-10.7%,-31.9%,11.5%,19.1%,-3.2%,-9.85%
Cc1ccc(-c2cc(=O)c3cc(C)c(C)c(C#N)c3o2)cc1,-10.2%,-5.75%,-13.8%,-1.7%,-22.4%,6.45%
CCOC(=O)N/N=C(\CC)NO,2.45%,1.35%,-7.7%,-7%,12.8%,5.7%
O=C(CBr)c1cc(-c2ccc(Cl)cc2)nc2c(-c3ccccc3)cccc12,14.2%,1.2%,27.6%,48.9%,2.15%,14.4%
COC=C(C(=O)OC)C(=O)OC,-1.65%,3.9%,0.5%,0.2%,-10.5%,3.85%
O=C(O)c1ccc(F)cc1C(=O)O,5.5%,6%,4.75%,5.25%,3.2%,1.45%
C[n+]1ccccc1/C=C/C=C/c1ccccc1,0.45%,-13.1%,1.4%,-17.3%,-6.1%,1.9%
Nc1cc(Cl)cc2[nH]c(=O)c3cc(Cl)ccc3c12,39.8%,7.25%,13.6%,5.35%,17.2%,38%
FC(F)(F)c1nc(=S)c2cn[nH]c2[nH]1,4.35%,31.1%,8.45%,-12.2%,35.5%,-5.3%
c1ccc2sc(-c3nc4ccccc4s3)nc2c1,26.3%,11.7%,5.55%,-21.7%,8.3%,12.4%
CCOC(=O)C(NC(C)=O)C(O)c1ccc(C(C)C)cc1 (centres undefined),10.8%,4.4%,8.45%,-33.7%,14.8%,14.7%

Structure (SMILES),growth inhibition [1],growth inhibition [2],growth inhibition [3],growth inhibition [4],growth inhibition [5],growth inhibition [6]
CCCCN(CCCC)C1(c2ccccc2)OC(c2ccccc2)=CC1=O (centres undefined),1.45%,5.75%,-0.55%,-10.5%,2.8%,20.6%
Cc1ccc(-n2cc(-c3ccc(Cl)cc3)c3c(=N)n(N)cnc32)cc1,-12.2%,-14.2%,49.8%,26.2%,16.8%,47%
CC1(C)CNCC2(C)OCCCOC3(C)CNCC(C)(C)NC(=O)C(C)(CNCC(C)(C)NC3=O)OCCCOC(C)(CNCC(C)(C)NC2=O)C(=O)N1,-22.6%,-21.1%,-24.4%,16.1%,-3.05%,-21.7%
Cn1c(=O)c2[nH]c(CC3=CCCCC3)nc2n(C)c1=O,-13.6%,13.1%,6.05%,-8.35%,4.4%,21.6%
COC(=O)/C(=C\c1ccccc1N)c1cc2c(cc1Br)OCO2,84.2% (active),40.2%,82.4% (active),41.4%,44.3%,68.1%
COc1ccccc1N=Nc1c(O)n(-c2ccccc2OC)c(=S)n(-c2ccc(I)cc2)c1=O,96% (active),96.2% (active),96% (active),92.8% (active),95.2% (active),96.7% (active)
CNc1ccc(C)cc1S(=O)(=O)c1ccccc1[N+](=O)[O-],65.5%,42.5%,58.1%,29.2%,47.1%,16.1%
BrC1CC1(c1ccccc1)c1ccccc1 (centres undefined),0.1%,0.35%,-3.5%,-6.4%,3.65%,-0.3%
C1=C(c2ccccc2)Cc2ccccc21,13.4%,24.4%,19.9%,-14.8%,15.4%,23.9%
Cc1cc2c(CC(=O)O)[nH]nc2c(C(=O)O)c1C,1.4%,-10.4%,-13.2%,4.8%,8.25%,-0.55%
N#CCSc1c(-c2ccccc2)c(=O)n(-c2ccccc2)c(=S)n1-c1ccccc1,20.7%,-17.9%,-2.3%,-16.8%,-20.6%,-0.65%
Cc1cc2c(nn1)CCc1c-2no[n+]1[O-],3.15%,-32.1%,-10.4%,22.5%,3.45%,-2.8%
CNC(=O)Sc1ccc([N+](C)(C)C)cc1,9.8%,0.1%,19.8%,-7.5%,18.8%,30.3%
c1ccc2c(c1)Nc1nc3ccccc3nc1N2,-40%,-5.7%,-33.8%,15.8%,-8%,16.9%
CC(C)OC(=O)C1=C(C(=O)OC(C)C)CCCC1,4.8%,21.6%,4.4%,13.2%,3.1%,13.7%
CCCCCCCCCCCCS(=O)(=O)N/N=C(\c1ccccc1Cl)N1CCOCC1,48.2%,33.5%,45.9%,48.2%,55.8%,51.2%
NN1CC(=O)N(c2ccccc2)CC1=O,0.5%,4.45%,-0.6%,42.8%,-7.65%,4.7%
CCCCCC(O)c1ccccc1 (centres undefined),22.7%,-15.1%,11.2%,-6.8%,-7.1%,17.5%
CC(=O)[CH-]C(=O)c1ccccc1.CC(=O)[CH-]C(=O)c1ccccc1.CC12CC3(C)CC(C)(C1)CC([O-])(C2)C3.CC[O-].[Ti+4],15.1%,21.8%,28.6%,23.8%,8.55%,18%
